Compound activity from PubChem.
Only some compounds are listed: those with a hit (about 3.7% of all), similar ones and a draw of the others.
Sm TGR block: S. mansoni TGR enzyme inhibition | Potency, µM (top dose mostly 114 µM), actives largely listed as inhibitors | purified TGR, DTNB reduction, TNB absorbance 405 nm | 3% of 360,000 active | Q962Y6; note: nearly all actives have a fitted effect of over 60% in size
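Kinetic colorimetric format: TGR-catalysed, NADPH-driven DTNB reduction monitored via TNB absorbance. Enzyme dispensed at 20 nM; compound exposure 15 min at room temperature before reaction start.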
RE007 growth inh: less growth of the S. pombe RE007 Vpr strain | S. pombe RE007 Vpr strain, BacTiter-Glo ATP luminescence, 24 h | Potency, µM (doses to about 92.2 µM), most hits filed as inhibitors | 0.21% of 360,000 active; active = well fitted falling curve with a large enough effect; inconclusive = small, poorly fitted or top-dose-only effect; inactive = no such curve, though single readings can be large or run the other way; note: nearly all actives have a fitted effect of over 50% in size
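Fission yeast RE007 carrying one integrated HIV-1 vpr copy, seeded at OD 0.01 in PMG+AL medium with 23 nL pinned compound. Grown 24 h at 30 degrees; viability read by BacTiter-Glo luminescence after 5 min.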
FMDV antiviral: antivirals against foot and mouth disease virus | FMDV antiviral cell-based qHTS | Potency, µM (top dose mostly 57.9 µM), most hits filed as inhibitors | 1.2% of 410,000 active | AID 1159524; calls by dose curve; tested in HEK293T cells; note: read-out not given here; nearly all actives have a fitted effect of over 45% in size
TbPYK inhibitor: blocks Trypanosoma brucei pyruvate kinase; Potency, µM (top dose mostly 76.8 µM), actives largely listed as inhibitors; Q57TT1; 0.12% of 410,000 active; TbPYK enzyme, Kinase-Glo Plus ATP luminescence, 45 min; note: nearly all actives have a fitted effect of over 50% in size
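Glycolytic pyruvate kinase of T. brucei was incubated with substrate, test compound and 130 uM ADP for 45 minutes at room temperature. Luminescent Kinase-Glo Plus signal was measured after 10 minutes.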
Each line names hits and unclear results; the compound was inactive in the other large screens. Unless noted, calls come from the whole dose curve; as a rule, active = well fitted curve in the direction sought with a large enough effect; inconclusive = small, poorly fitted or top-dose-only effect, or another doubt; inactive = no such curve, though single readings can be large; an effect the other way counts as inactive or inconclusive.

CC(=O)c1cccc(NC(=O)COc2nsnc2N2CCOCC2)c1	FMDV antiviral inconclusive
CCc1cccc(NC(=O)c2coc(=O)c3ccccc23)c1	none (no result: RE007 growth inh)
O=C1/C(=C\c2ccco2)NC(=S)N1c1ccccc1	none
COc1ccc(-c2ccc(CCC(=O)O)n2-c2ccc(Cl)cc2C)cc1	Sm TGR block 40µM (no result: RE007 growth inh)
O=C1ON=C(c2ccccc2)/C1=C/c1ccc(OS(=O)(=O)c2ccccc2)cc1	Sm TGR block 8.91µM, FMDV antiviral 31.6µM
Cc1ccc2occ(-c3cc(-c4ccccc4)nc4c3COc3ccccc3-4)c(=O)c2c1	none (no result: RE007 growth inh)
COc1ccccc1Nc1ccc([N+](=O)[O-])cc1N	none
N#Cc1cccc(NC(=O)N2CC3(CCN(C(=O)c4ccco4)CC3)C2)c1	none (no result: Sm TGR block, RE007 growth inh)
Cc1cc(C(=O)CS(=O)(=O)c2ccc(F)cc2)cc(C)c1O	Sm TGR block 14µM
CN1CCN(C2=C(Cl)C(=O)c3ccccc3C2=O)CC1	RE007 growth inh inconclusive, FMDV antiviral 31.6µM, TbPYK inhibitor inconclusive (no result: Sm TGR block)
CCOC(=O)c1c(N2C(=O)CC(Sc3ccccc3C(=O)O)C2=O)sc(C)c1C (stereo not drawn)	Sm TGR block 4.5µM
COc1ccc(NC(=O)N2CC[C@@]3(CCCN(C(=O)c4cccc(F)c4)C3)C2)cc1	none (no result: Sm TGR block, RE007 growth inh)
O=C(CSCc1ccccc1)N1CCN(C(=O)c2ccco2)CC1	Sm TGR block 44.7µM (no result: FMDV antiviral)
COC(=O)c1ccc(C(=O)OC)c(NC(=O)/C=C/C(=O)O)c1	Sm TGR block 10µM
O=C(/C=C/c1ccco1)NC(=S)Nc1ccccc1O	Sm TGR block 10µM
COc1ccc(-c2cc(NCc3ccc(C)cc3)n3cnnc3n2)cc1	FMDV antiviral inconclusive (no result: RE007 growth inh)
C=CCn1c(SCC(C)=O)nc2scc(-c3ccc(C)o3)c2c1=O	Sm TGR block 15.8µM
Cc1nnc(Sc2nc3ccccc3o2)c2ccccc12	Sm TGR block 32µM, FMDV antiviral inconclusive
O=C(N/N=C/C=C/c1ccco1)c1cnccn1	Sm TGR block 10µM
COc1ccc2cc3[n+](cc2c1O)CCc1cc2c(cc1-3)OCO2	FMDV antiviral 10µM (no result: Sm TGR block)
O=C(Nc1ccc([N+](=O)[O-])cc1)Nc1ccc(OC(F)F)c(Cl)c1	FMDV antiviral 25µM
Cc1oc(-c2ccccc2)nc1CS(=O)CC(=O)O (stereo not drawn)	none
O=C(NNc1ccccc1)c1ccccc1	none (no result: Sm TGR block)
COc1ccc(-c2nc(CSCC(=O)N3CCN(c4ccc(F)cc4)CC3)c(C)o2)cc1	FMDV antiviral 12.6µM (no result: RE007 growth inh)
CN(C)C(=S)NC1CCS(=O)(=O)C1 (stereo not drawn)	RE007 growth inh inconclusive
CSc1nnc(CNC(=O)c2c(-c3ccccc3)noc2C)n1-c1ccc(F)cc1	none (no result: Sm TGR block, RE007 growth inh, TbPYK inhibitor)
N#Cc1c(N)nc(SCc2ccccc2)c(C#N)c1-c1ccco1	Sm TGR block 50.1µM (no result: FMDV antiviral)
CC(C)CC1(C(=O)NCCc2c[nH]c3ccccc23)C=CCN1C(=O)c1ccccc1 (stereo not drawn)	Sm TGR block 40µM
Cc1ccc(C(=S)NCS(=O)(=O)c2ccc(C)cc2)cc1	Sm TGR block 2.8µM
OC1(c2cccnc2)CCN(Cc2ccc3c(c2)CN(Cc2cc(F)cc(F)c2)CCO3)CC1	none (no result: Sm TGR block, RE007 growth inh, TbPYK inhibitor)
CC(=O)c1ccc(N2CCN(C(=O)Nc3ccc(C(C)C)cc3)CC2)cc1	FMDV antiviral 14.1µM
CNC(=O)c1sc(N2N=C3/C(=C/c4ccccc4)CCCC3C2c2ccccc2)nc1C (stereo not drawn)	FMDV antiviral inconclusive
COc1cc(/C=C2\C(=O)NC(=O)N(c3ccccc3)C2=O)cc(OC)c1OC	Sm TGR block inconclusive, FMDV antiviral inconclusive, TbPYK inhibitor inconclusive
CC(=O)/C(=C/c1ccc(N(C)C)cc1)C(=O)c1ccccc1	FMDV antiviral inconclusive
O=C1/C(=C/c2ccccc2)CCC1C1CCCC1 (stereo not drawn)	none
COc1ccc(-c2nc(C(=O)Nc3cccc(C(C)=O)c3)nn2-c2ccccc2Cl)cc1	none (no result: RE007 growth inh)
O=C(CSc1ncc2c(n1)-c1ccc(Cl)cc1N(Cc1ccccc1)S2(=O)=O)Nc1ccccc1C(F)(F)F	none (no result: RE007 growth inh)
COc1ccccc1CN1CCOc2ccc(CN3CCCCC3CO)cc2C1 (stereo not drawn)	none (no result: Sm TGR block, RE007 growth inh, TbPYK inhibitor)
O=C(/C=C/c1ccco1)N1CCN(S(=O)(=O)c2ccccc2)CC1	none (no result: Sm TGR block)
C=CC[N+]1([C@H]2C[C@H]3[C@@H]4CC[C@H]5C[C@H](OC(C)=O)[C@@H](N6CCCCC6)C[C@]5(C)[C@H]4CC[C@]3(C)[C@H]2OC(=O)CC)CCCCC1	none (no result: Sm TGR block, RE007 growth inh, FMDV antiviral)
COC(=O)c1ccc(CSc2nc3c([nH]c4ccccc43)c(=O)n2-c2ccc(F)cc2)o1	none (no result: RE007 growth inh)
COc1cc(C=C2CN(C)C(=O)C2=O)ccc1O	none (no result: Sm TGR block)
Cc1ccc(CNC(=O)Nc2ccccc2)n1C	Sm TGR block 28.2µM
CC(C)CCn1c(=O)c2sccc2n2c(CCCC(=O)NCCc3ccccc3)nnc12	none (no result: RE007 growth inh)
CCCCn1c(N)c(N(Cc2ccccc2OC)C(=O)CN2C(=O)NC3(CCCC3)C2=O)c(=O)[nH]c1=O	Sm TGR block 56.2µM
O=C(NCc1nnc2n1CCN(Cc1cc3c(cc1Cl)OCO3)CC2)C1CCOC1 (stereo not drawn)	none (no result: Sm TGR block, RE007 growth inh, TbPYK inhibitor)
Cn1c(SCC(=O)NCc2ccco2)nnc1-c1ccccc1	Sm TGR block inconclusive
Cc1nc(C)c(C(=O)N2CCc3c(cnc(C)c3CNC(=O)c3cncs3)C2)s1	none (no result: Sm TGR block, RE007 growth inh, TbPYK inhibitor)
CS(=O)(=O)Nc1cccc(C2=NN(S(=O)(=O)c3ccccc3)C(c3ccco3)C2)c1 (stereo not drawn)	Sm TGR block 20µM
O=C(/C=C/c1ccco1)Nc1sc2c(c1C(=O)O)CCC2	Sm TGR block 40µM
Cc1nc(NCc2ccco2)c(C#N)c2c1COC(C)(C)C2	none
Cc1cc(C)c(NC(=O)CSC2=Nc3ccccc3C3=NC(CC(=O)NCc4cccs4)C(=O)N23)c(C)c1 (stereo not drawn)	none (no result: RE007 growth inh)
O=C(CBr)N1CCc2ccccc2C(c2ccccc2)C1 (stereo not drawn)	Sm TGR block 3.5µM, TbPYK inhibitor inconclusive
Cc1ccc(N2C(=O)CC(Sc3ccccc3C(=O)O)C2=O)cc1 (stereo not drawn)	Sm TGR block 13µM, RE007 growth inh 10µM
COc1cccc(CN2CCCN(S(=O)(=O)c3ccc(Br)cc3)CC2)c1	Sm TGR block 39.8µM
COc1cccc(-c2nc(CS(=O)CC(=O)NC3CCCCC3)c(C)o2)c1 (stereo not drawn)	Sm TGR block 18µM
Cn1c(C(=O)N2CCOCC2)cc2c(=O)n3ccccc3nc21	none
C[n+]1ccc(/C=N/Nc2nc(Cl)c(C#N)c(Cl)c2Cl)cc1	Sm TGR block 11.2µM, RE007 growth inh inconclusive
COCC1CCCN(Cc2ccc3c(c2)CN(C(=O)c2ccc(-n4cccn4)cc2)CCO3)C1 (stereo not drawn)	none (no result: Sm TGR block, RE007 growth inh, TbPYK inhibitor)
CCCc1cc(N2CCN(C(=O)c3ccco3)CC2)n2c(nc3ccccc32)c1C#N	Sm TGR block 39.8µM
O=C(Nc1cccc(C(=O)OCc2cc(=O)n3c4c(sc3n2)CCCC4)c1)c1ccccc1	none (no result: RE007 growth inh)
